The values below come from PubChem BioAssay (Tox21).

Inconclusive results are not listed. Some compounds were tested as several samples or in several runs, with calls that do not always agree. Calls of active or inactive are those of the source. Unless noted, calls follow the shape of the dose curve; as a rule, active = well fitted curve in the direction sought with a large enough effect in the repeat runs; inconclusive = weak or mixed curves; inactive = no such curve, though single readings can be large; an effect the other way counts as inactive or inconclusive.

Test [1] deals with Thyrotropin receptor (Homo sapiens) (UniProt P16473). Description: qHTS assay to identify small molecule antagonists of the thyroid stimulating hormone receptor (TSHR) signaling pathway (AID 1259385; calls by dose curve; also: nearly all actives have a fitted effect of over 20% in size). In outline: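 TSHR-HEK293 cells were plated and held 18 h at 37C/5% CO2, then given compound plus Ro20-1724 and stimulated with TSH at 1.5 ng/mL final. After 30 min at room temperature, cAMP was detected with cAMP-d2/anti-cAMP-cryptate (1 h) by fluorescence.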
Chain of Thyrotropin receptor (Homo sapiens) (P16473 whole entry, looked up): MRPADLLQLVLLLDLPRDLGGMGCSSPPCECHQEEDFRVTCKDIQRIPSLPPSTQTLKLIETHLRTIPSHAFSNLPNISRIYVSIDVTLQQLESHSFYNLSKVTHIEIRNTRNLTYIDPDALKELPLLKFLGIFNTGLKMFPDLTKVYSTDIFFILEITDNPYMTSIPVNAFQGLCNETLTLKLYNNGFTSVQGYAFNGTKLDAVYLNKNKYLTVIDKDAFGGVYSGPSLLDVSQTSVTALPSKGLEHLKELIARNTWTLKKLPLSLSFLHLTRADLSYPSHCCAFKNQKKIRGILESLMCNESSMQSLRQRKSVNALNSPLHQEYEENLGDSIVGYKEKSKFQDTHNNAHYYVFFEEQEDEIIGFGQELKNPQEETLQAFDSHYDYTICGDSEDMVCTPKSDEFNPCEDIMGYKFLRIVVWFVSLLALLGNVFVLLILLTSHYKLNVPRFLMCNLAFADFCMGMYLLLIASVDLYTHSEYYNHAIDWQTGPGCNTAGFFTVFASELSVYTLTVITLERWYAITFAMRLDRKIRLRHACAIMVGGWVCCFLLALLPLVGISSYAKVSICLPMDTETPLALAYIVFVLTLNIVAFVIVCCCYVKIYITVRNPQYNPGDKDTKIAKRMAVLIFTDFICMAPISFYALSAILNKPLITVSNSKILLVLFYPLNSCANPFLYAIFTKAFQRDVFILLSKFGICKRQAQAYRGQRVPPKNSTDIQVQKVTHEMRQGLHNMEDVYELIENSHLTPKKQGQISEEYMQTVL

Test [2] in a line: qHTS assay to identify small molecule agonists of the estrogen receptor alpha (ER-alpha) signaling pathway in the presence of an antagonist - cell viability counter screen (AID 1259386).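 Also: series mostly up to about 92 µM; cells exposed to compounds for 22 h at 37 °C before the viability read; nearly all actives have a fitted effect of over 30% in size.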 An outline of the steps:
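Using estrogen-depleted VM7Luc4E2 cells, the 15-concentration compound series was applied together with 10.0nM ICI-182,780 and incubated 22hr at 37C/5% CO2. Cell viability was then scored by CellTiter-Fluor.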

Test [3] addresses Progesterone receptor (Homo sapiens) (UniProt P06401). Description: qHTS assay to identify small molecule agonists of the progesterone receptor (PR) signaling pathway (AID 1346784; calls by dose curve; also: nearly all actives have a fitted effect of over 30% in size). In outline:
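Agonist mode, quantitative HTS format in a HEK 293T line expressing a UAS-controlled beta-lactamase reporter; 16 hr compound exposure at 37C in 2% charcoal-stripped FBS, then LiveBLAzer B/G FRET fluorescence.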

For test [4] the target is unchanged. Description: qHTS assay to identify small molecule antagonists of the progesterone receptor (PR) signaling pathway (AID 1346795; active = well fitted inhibition curve with a large enough effect in the signal ratio in the repeat runs, not every such curve was filed as active; the % refers to the signal ratio). In outline: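 HEK293T PR-UAS-bla reporter cells in charcoal-stripped serum (2%) received compound after a 6 hr settling period, followed by R5020 agonist at 1 nM final; 16 hr incubation preceded the FRET substrate step and fluorescence measurement.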

Test [5] is described as follows: qHTS assay to identify small molecule antagonists of the progesterone receptor (PR) signaling pathway - cell viability counter screen (AID 1346798). Also: series mostly up to about 92 µM; nearly all actives have a fitted effect of over 50% in size. In outline:
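Same-well multiplex: after 16 hr at 37C with compound and R5020 stimulation, HEK293T cells carrying a UAS-bla reporter received LiveBLAzer substrate (2 hr RT), then CellTiter-Glo (30 min RT) for luminescent viability.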

Test [6] in a line: qHTS assay to identify small molecule antagonists of the TGF-beta/Smad signaling pathway - cell viability counter screen (AID 1346824). Also: nearly all actives have a fitted effect of over 50% in size. An outline of the steps: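 SBE-bla HEK 293T cells were plated overnight at 37 C, then given compounds in DMSO plus TGF-beta1 (added as 0.25 ng/mL solution) for 5 hr. After the bla read, CellTiter-Glo was added to the same wells and luminescence read after 30 min at room temperature.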

Test [7] in a line: qHTS assay to identify small molecule agonists of the TGF-beta/Smad signaling pathway - cell viability counter screen (AID 1346829). Also: top concentration of the series differs between compounds; nearly all actives have a fitted effect of over 45% in size. In outline:
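Same-well cytotoxicity: CellTiter-Glo added after the 2 hr room-temperature beta-lactamase substrate step, luminescence measured 30 min later; cells had 5 hr of compound at 37 C.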

The nature of test [8]: qHTS assay to identify small molecule agonists of the TGF-beta/Smad signaling pathway (AID 1346859; active = well fitted activation curve with a large enough effect in the signal ratio in the repeat runs, not every such curve was filed as active; the % refers to the signal ratio; also: series mostly up to about 77 µM). An outline of the steps:
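Smad-responsive beta-lactamase reporter cells (HEK 293T) received compounds from DMSO stocks after overnight attachment, were incubated 5 hr, then treated 2 hr with FRET substrate before dual-emission fluorescence measurement (405 nm excitation).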

The target in test [9] is Thyrotropin-releasing hormone receptor (Homo sapiens) (UniProt P34981). Put plainly: qHTS assay to identify small molecule antagonists of the thyrotropin-releasing hormone receptor (TRHR) signaling pathway (AID 1346877; active = well fitted inhibition curve with a large enough effect in the repeat runs, not every such curve was filed as active; also: series mostly up to about 51 µM). In outline:
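Calcium signal in dye-loaded TRHR/HEK293 cells; compounds added 5 min before TRH (1 nM final); fluorescence monitored 3 min at 1 s steps.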

The target is the same in test [10]. Put plainly: qHTS assay to identify small molecule agonists of the thyrotropin-releasing hormone receptor (TRHR) signaling pathway (AID 1346891; calls by dose curve;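 also: HEK293 cells expressing TRHR with calcium dye readout; series mostly up to about 58 µM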). In outline: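 Agonist-mode calcium mobilisation screen: TRHR-transfected HEK293 cells cultured overnight (18 h), dye-loaded for 2 h at 37 °C, exposed to compounds, and monitored by fluorescence for 3 min.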
Test [11] in a line: Human pregnane X receptor (PXR) small molecule agonists, qHTS cell viability counter screen (AID 1346977). Also: nearly all actives have a fitted effect of over 50% in size. In outline:
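Measures live-cell protease fluorescence (CellTiter-Fluor) in PXR-Luc HepG2 cells treated 24hr with compounds at 37C. Cells had 5hr to attach before pin transfer of DMSO solutions.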

Test [12] can be described thus: Caspase-3/7 induction in HepG2 cells by small molecules, qHTS assay (AID 1346978). Also: nearly all actives have a fitted effect of over 15% in size. In outline:
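Wild-type HepG2 cells (2,000/well) were settled 5 h at 37 C, 5% CO2, then exposed to compounds in DMSO for 17 h. Caspase-3/7 activity was read by luminescence 30 min after adding Caspase-Glo 3/7 reagent at room temperature.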

A short description of test [13]: Caspase-3/7 induction in CHO-K1 cells by small molecules, qHTS cell viability counter screen (AID 1346979). Also: nearly all actives have a fitted effect of over 35% in size. An outline of the steps: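 In the same wells as the caspase read, viability of compound-treated wild-type CHO-K1 cells was assessed using CellTiter-Fluor, added after 16hr at 37C and measured by fluorescence following 1hr further incubation.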
A short description of test [14]: Caspase-3/7 induction in CHO-K1 cells by small molecules, qHTS assay (AID 1346980). Also: nearly all actives have a fitted effect of over 15% in size. In outline: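 Wild-type cells were seeded at 1,500 per well and settled 5 hr at 37 C, 5% CO2, then exposed to DMSO-dissolved compounds for 17 hr. Caspase-Glo 3/7 reagent was added, and luminescence was read after 30min at room temperature.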
Test [15] addresses Nuclear receptor subfamily 1 group I member 2 (Homo sapiens) (UniProt O75469). Put plainly: Human pregnane X receptor (PXR) small molecule agonists, qHTS assay (AID 1346982). Also: nearly all actives have a fitted effect of over 35% in size. An outline of the steps: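 Tox21 qHTS; PXR-Luc HepG2; compounds pinned from DMSO; 24 hr, 37 C; ONE-Glo luciferase detection, 30 min room temperature.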
Test [16] concerns the target Cytochrome P450 2D6 (Homo sapiens) (UniProt P10635). Put plainly: Cytochrome P450 Family 2 Subfamily D Member 6 (CYP2D6) small molecule antagonists: luciferase reporter qHTS assay (AID 1671196). Also: nearly all actives have a fitted effect of over 50% in size. Also: potency is read from the fitted curve at half-maximal effect. In outline: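 Room-temperature luminescent CYP2D6 activity assay: compound preincubated 10 min with enzyme–substrate mix, NADPH-initiated reaction 1 h, detection reagent 20 min before reading.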

Test [17] in a line: Caspase-3/7 induction in HepG2 cells by small molecules, qHTS cell viability counter screen (AID 1346981). Also: series mostly up to about 92 µM; nearly all actives have a fitted effect of over 30% in size. An outline of the steps: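 After a 5-hr attachment period at 37 C and 5% CO2, wild-type HepG2 cells received compounds in DMSO. Sixteen hours later CellTiter-Fluor was dispensed and the fluorescent signal quantified after a further hour.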
Test [18] in a line: qHTS assay to identify small molecule agonists of the progesterone receptor (PR) signaling pathway - cell viability counter screen (AID 1346799; calls by dose curve; also: nearly all actives have a fitted effect of over 45% in size). An outline of the steps: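 Counter screen for cytotoxicity: compound-treated PR-UAS-bla HEK293T cells (16 hr, 37C, 5% CO2) were assayed with CellTiter-Glo, luminescence measured after 30 min at room temperature.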

Chain of Progesterone receptor (Homo sapiens) (P06401 whole entry, looked up): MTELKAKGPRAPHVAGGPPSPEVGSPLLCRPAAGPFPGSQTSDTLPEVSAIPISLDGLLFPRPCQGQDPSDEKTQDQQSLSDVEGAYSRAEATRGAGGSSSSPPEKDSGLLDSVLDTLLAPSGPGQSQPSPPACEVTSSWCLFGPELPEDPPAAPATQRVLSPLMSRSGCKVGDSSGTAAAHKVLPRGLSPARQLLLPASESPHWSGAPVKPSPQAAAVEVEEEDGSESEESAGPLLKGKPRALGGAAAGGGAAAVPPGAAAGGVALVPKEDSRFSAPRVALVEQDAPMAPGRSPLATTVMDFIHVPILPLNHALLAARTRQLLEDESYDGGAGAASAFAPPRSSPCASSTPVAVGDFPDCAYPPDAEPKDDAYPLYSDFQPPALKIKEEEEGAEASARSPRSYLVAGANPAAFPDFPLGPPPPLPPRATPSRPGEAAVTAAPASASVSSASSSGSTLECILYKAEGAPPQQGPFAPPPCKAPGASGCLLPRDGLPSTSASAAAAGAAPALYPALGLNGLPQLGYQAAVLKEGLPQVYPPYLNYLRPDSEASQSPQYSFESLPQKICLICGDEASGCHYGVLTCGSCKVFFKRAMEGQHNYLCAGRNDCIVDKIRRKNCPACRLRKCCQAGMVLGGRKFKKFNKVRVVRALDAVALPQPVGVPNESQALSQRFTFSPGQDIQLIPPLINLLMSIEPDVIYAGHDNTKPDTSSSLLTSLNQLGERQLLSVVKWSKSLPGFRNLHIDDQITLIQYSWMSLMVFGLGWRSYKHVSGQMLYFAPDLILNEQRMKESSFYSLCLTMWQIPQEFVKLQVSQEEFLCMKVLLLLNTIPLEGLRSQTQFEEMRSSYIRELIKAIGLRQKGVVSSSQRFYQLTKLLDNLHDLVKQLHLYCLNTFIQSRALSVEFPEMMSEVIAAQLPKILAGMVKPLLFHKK
Chain of Nuclear receptor subfamily 1 group I member 2 (Homo sapiens) (O75469 whole entry, looked up): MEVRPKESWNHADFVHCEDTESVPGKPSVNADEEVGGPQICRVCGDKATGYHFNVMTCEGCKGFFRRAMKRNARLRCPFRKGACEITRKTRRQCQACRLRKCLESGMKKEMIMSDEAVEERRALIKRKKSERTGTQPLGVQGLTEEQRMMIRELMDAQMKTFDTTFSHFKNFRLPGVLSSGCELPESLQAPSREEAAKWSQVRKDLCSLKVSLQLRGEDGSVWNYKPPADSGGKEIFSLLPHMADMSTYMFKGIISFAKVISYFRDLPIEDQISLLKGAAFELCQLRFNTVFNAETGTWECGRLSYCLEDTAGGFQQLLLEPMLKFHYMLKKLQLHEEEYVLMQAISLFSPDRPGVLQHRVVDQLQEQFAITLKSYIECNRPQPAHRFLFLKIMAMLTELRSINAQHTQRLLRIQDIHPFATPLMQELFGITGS
Chain of Thyrotropin-releasing hormone receptor (Homo sapiens) (P34981 whole entry, looked up): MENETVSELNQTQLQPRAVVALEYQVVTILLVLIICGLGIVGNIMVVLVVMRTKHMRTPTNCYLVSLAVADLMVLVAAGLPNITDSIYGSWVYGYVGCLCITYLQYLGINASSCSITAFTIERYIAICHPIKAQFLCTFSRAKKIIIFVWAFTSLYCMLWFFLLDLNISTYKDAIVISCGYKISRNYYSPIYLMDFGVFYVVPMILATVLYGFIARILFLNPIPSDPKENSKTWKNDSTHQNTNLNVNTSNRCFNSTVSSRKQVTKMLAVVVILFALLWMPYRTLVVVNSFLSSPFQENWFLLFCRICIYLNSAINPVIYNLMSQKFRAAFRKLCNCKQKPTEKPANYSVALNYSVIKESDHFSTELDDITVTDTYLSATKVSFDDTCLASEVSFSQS
Chain of Cytochrome P450 2D6 (Homo sapiens) (P10635 whole entry, looked up): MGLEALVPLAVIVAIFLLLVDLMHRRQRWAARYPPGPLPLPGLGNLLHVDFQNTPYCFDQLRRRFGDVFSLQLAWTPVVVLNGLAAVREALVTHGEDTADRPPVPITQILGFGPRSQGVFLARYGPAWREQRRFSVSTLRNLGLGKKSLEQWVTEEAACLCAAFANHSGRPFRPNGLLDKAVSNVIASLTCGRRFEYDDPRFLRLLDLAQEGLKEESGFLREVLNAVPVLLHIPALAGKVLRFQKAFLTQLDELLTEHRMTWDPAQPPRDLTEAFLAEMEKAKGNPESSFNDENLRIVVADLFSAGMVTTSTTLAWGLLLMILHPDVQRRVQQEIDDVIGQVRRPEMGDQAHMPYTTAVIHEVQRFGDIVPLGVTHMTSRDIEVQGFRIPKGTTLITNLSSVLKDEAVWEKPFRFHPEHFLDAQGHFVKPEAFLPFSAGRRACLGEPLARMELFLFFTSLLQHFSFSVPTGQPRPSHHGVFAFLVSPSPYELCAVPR

Regarding `O=C(O)CN(CC(=O)O)CC(=O)O`, the result in test [1], in test [8], in test [9] and in [14] was inactive. Besides, the Potency result in test [2], in test [3], in test [4], in test [5], in test [6] and in [7] was “inactive” throughout. Besides, the Potency entry in [10], in test [11], in [12], in test [13], in test [15] and in test [16] was “inactive” each time.
For the molecule `CN(C)Cc1cc(CN(C)C)c(O)c(CN(C)C)c1`, the call in test [1], in test [8], in test [9] and in test [14] was inactive. Also, the Potency entry in test [2], in [3], in test [4], in [5], in [6] and in test [7] was “inactive” throughout. In addition, the Potency result in test [10], in test [11], in [12], in test [13], in test [17] and in test [15] was “inactive” throughout. Besides, the Potency in test [16] was 79.6 µM (active) and inactive.
Turning to `NC(=O)NO`, the molecule was classed as inactive in test [1], in test [8], in test [9] and in test [14]. Also, the Potency entry in [2], in test [3], in [4], in test [5], in test [6] and in test [7] was “inactive” in each case. The Potency entry in [10], in test [11], in [12] and in [13] was “inactive” throughout.
For the molecule `CCc1cc(C(N)=S)ccn1`, the molecule was classed as inactive in [1], in test [8], in [9] and in test [14]. Moreover, the Potency result in test [2], in test [3], in test [4], in test [5], in test [18] and in test [6] was “inactive” in each case. In addition, the Potency result in test [7], in [10], in test [12], in [13] and in test [17] was “inactive” in each case.
Take `C=CCOC(=O)CC(C)C`: the molecule was called inactive in [1], in test [8], in test [9] and in test [14]. Besides, the Potency entry in test [2], in test [3], in test [4], in [5], in test [6] and in [7] was “inactive” each time. In addition, the Potency result in [10], in [11], in test [12], in [13], in [15] and in test [16] was “inactive” throughout.
As to `NC(=O)OCC(COC(N)=O)c1ccccc1`, the outcome in test [1], in [8], in test [9] and in test [14] was inactive. Besides, the Potency entry in test [2], in test [3], in test [4], in [5], in [18] and in test [6] was “inactive” in each case. For the same molecule, the Potency result in test [7], in [10], in test [11], in test [12], in test [13] and in [17] was “inactive” each time. In addition, the Potency result in [15] and in test [16] was “inactive” each time.
Take `Cn1cnc2c1c(=O)[nH]c(=O)n2C`: the call in test [1], in test [8], in [9] and in test [14] was inactive. Moreover, the Potency entry in test [2], in test [3], in [4], in [5], in test [6] and in test [7] was “inactive” throughout. For the same molecule, the Potency entry in test [10], in test [11], in [12] and in [13] was “inactive” in each case.
With `O=C(O)CCCCC1CCSS1` (stereo unspecified), the call in [1], in [8], in test [9] and in [14] was inactive. The Potency result in test [2], in [3], in test [4], in [5], in test [6] and in [7] was “inactive” each time. The Potency result in test [10], in test [12], in [13], in [17], in test [15] and in test [16] was “inactive” throughout.
